# Most compounds without a hit are left out; they make up all but 6.8% or so of the library.
# C diff HTS: blocks growth of Clostridium difficile; Clostridium difficile clinical isolate growth, OD600, 24 h; active compounds read low; growth activity, negative = inhibition, % at 16 µg/mL (by protocol); AID 1259249; hit rate 0.25% among 86,000;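 active means mean growth activity at or below -80% and every replicate also at or below -80%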;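 further: 0% = DMSO wells and -100% = levofloxacin 16 µg/mL wells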
# T cruzi growth: inhibitors of T. cruzi proliferation; T. cruzi beta-gal in NIH3T3, GalScreen luminescence, 90 h; inhibition, % at 8.34 µM; hit rate 5.9% among 77,000;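 active means mean inhibition above about 93%, with at least 55% of replicates each passing it, limit read from the data, passing the limit was not always enough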
# Pf Dd2 growth: blocks growth of Plasmodium falciparum Dd2 parasites | activity change, % at 10 µM | P. falciparum Dd2 growth, SYBR Green, 72 h; active compounds read low | AID 1159554 | hit rate 2.3% among 94,000; in the data active means activity change below about -80%
# * marks the source's active call; other numbers are inactive results; · = no result given.
SMILES,C diff HTS,T cruzi growth,Pf Dd2 growth
CN(C)C(=O)C[C@@H]1CC[C@@H]2[C@H](COC[C@H](O)CN2Cc2ccc(C(F)(F)F)cc2)O1,7,-4,24
COc1ccc(NC(=O)Nc2ccc3c(c2)C(=O)N([C@H](C)CO)C[C@H](C)[C@H](CN(C)S(=O)(=O)c2c(C)noc2C)OCCCC[C@H](C)O3)cc1,-10,-60,-19
O=C(C[C@H]1CC[C@@H](NC(=O)C2CCC2)[C@H](CO)O1)NCc1ccccc1Cl,-4,-5,18
COc1ccc(S(=O)(=O)N(C)C[C@@H]2OCCCC[C@@H](C)Oc3ccc(NC(=O)c4ccccc4)cc3C(=O)N([C@H](C)CO)C[C@@H]2C)cc1,6,65,-65
C[C@H]1CN([C@@H](C)CO)C(=O)c2cccc(NC(=O)CCCCCC(=O)Nc3ccccc3N)c2O[C@@H]1CN(C)Cc1ccc(-c2ccccc2)cc1,-14,·,-93*
O=C(C[C@H]1CC[C@H]2[C@@H](COC[C@H](O)CN2C(=O)c2ccccc2F)O1)NCc1ccc(-c2ccccc2)cc1,-3,·,-55
CCCNC(=O)N(C)C[C@@H]1Oc2cc(-c3ccc(C)cc3)ccc2S(=O)(=O)N([C@@H](C)CO)C[C@@H]1C,7,-1,-19
C[C@H]1CCCCO[C@@H](CN(C)C(=O)CCCN(C)C)[C@@H](C)CN([C@@H](C)CO)C(=O)c2cc(NS(=O)(=O)c3ccccc3)ccc2O1,2,44,34
CCCC#Cc1ccc(CC[C@H]2O[C@H]3CC[C@H](CO)O[C@H]3C[C@@H]2n2cc(C(C)(C)O)nn2)cc1,-13,·,-85*
CCCc1cn(CC[C@H]2CC[C@@H](NC(=O)Cc3cccnc3)[C@@H](CO)O2)nn1,-6,65,2
OC[C@@H]1[C@H](c2ccc(-c3ccc(F)cc3)cc2)[C@H]2CN(Cc3cccnc3)CCCCN12,0,90,-57
COc1ccc2c3c(n(C)c2c1)[C@H](CO)N(C(=O)C1CCC1)CC31CCN(Cc2cccc(F)c2)CC1,-7,·,-84*
C[C@H](CO)N1C[C@H](C)[C@H](CN(C)S(C)(=O)=O)Oc2cc(C#CCN(C)C)ccc2S1(=O)=O,5,8,·
CCC(=O)N1CCC2(CC1)CN(CC1CCCCC1)[C@@H](CO)c1c2c2ccc(OC)cc2n1C,3,·,-85*
C[C@H](CO)N1C[C@H](C)[C@@H](CN(C)Cc2ccncc2)Oc2c(NC(=O)CCCCCC(=O)Nc3ccccc3N)cccc2C1=O,·,46,-29
O=C(Nc1nccs1)[C@H]1[C@H](CO)[C@H]2Cn3c(cccc3=O)[C@@H]1N2C(=O)C1CCCC1,2,53,·
CC(=O)N1CC2(C1)[C@@H](c1ccc(-c3ccccc3C)cc1)[C@@H](CO)N2C(=O)CC1CC1,-9,·,-1
CCCNC(=O)[C@@H]1[C@@H](CO)[C@@H]2Cn3c(cccc3=O)[C@@H]2N1C(=O)CC1CC1,0,81,18
Cc1ccc(S(=O)(=O)N(C)C[C@@H]2Oc3ccc(NC(=O)Nc4ccc5c(c4)OCO5)cc3CC(=O)N([C@@H](C)CO)C[C@H]2C)cc1,2,30,-48
COc1ccc2c3c([nH]c2c1)[C@@H](CO)N(C(=O)NC(C)C)CC31CCN(C(=O)NC2CCCC2)CC1,-2,·,-73
C[C@@H]1CCCCO[C@H](CN(C)Cc2ccccc2)[C@H](C)CN([C@@H](C)CO)C(=O)c2cc(NC(=O)Nc3ccc(F)cc3)ccc2O1,8,76,-84*
Cc1ccccc1S(=O)(=O)N1[C@H](C#N)[C@H](c2ccc(C#CC3CCCC3)cc2)[C@@H]1CO,8,·,-90*
C[C@H](CO)N1C[C@H](C)[C@H](CN(C)S(=O)(=O)c2cccc(F)c2)Oc2ncc(C#CC3CCCC3)cc2C1=O,-5,100,-41
COc1ccc2c3c(n(C)c2c1)[C@H](CO)N(C(=O)Nc1ccc(F)cc1)CC31CCN(S(=O)(=O)c2cccc(F)c2)CC1,-3,·,-88*
CC(C)NC(=O)N1[C@@H](CO)[C@@H](c2ccccc2)C12CN(Cc1ccc(F)cc1)C2,4,·,-84*
SMILES,C diff HTS,T cruzi growth,Pf Dd2 growth
COc1ccc2c3c(n(C)c2c1)[C@@H](CO)N(C(=O)Nc1ccc(F)cc1)CC31CN(C(=O)c2ccc3c(c2)OCO3)C1,-3,·,-87*
COc1ccc2c3c([nH]c2c1)[C@H](CO)N(Cc1ccccc1F)CC31CN(C(=O)C2CCCC2)C1,2,·,-87*
CCCN(C)C[C@H]1OCCCC[C@@H](C)Oc2ccc(NS(=O)(=O)c3ccc(C)cc3)cc2C(=O)N([C@@H](C)CO)C[C@H]1C,6,55,-86*
CO[C@H]1CN(C)C(=O)c2cc(NS(=O)(=O)c3cccc(F)c3)ccc2OC[C@@H](C)NC[C@H]1C,·,30,-16
C[C@@H]1CCCCO[C@H](CN(C)C(=O)Cc2ccccc2)[C@H](C)CN([C@@H](C)CO)C(=O)c2cc(NS(=O)(=O)c3ccc(Cl)cc3)ccc2O1,-4,87,-40
O=S(=O)(c1ccccc1)N1CC[C@H]2[C@H](CO)Nc3ccc(C#Cc4ccccc4F)cc3[C@H]21,0,·,-19
C[C@H](CO)N1C[C@H](C)[C@@H](CN(C)S(=O)(=O)c2cccs2)Oc2ccc(NS(=O)(=O)c3cccs3)cc2C1=O,20,·,-6
C[C@@H]1CN([C@H](C)CO)C(=O)c2cccc(NC(=O)CCCCCC(=O)Nc3ccccc3N)c2O[C@H]1CN(C)C(=O)Nc1ccc2c(c1)OCO2,7,·,-50
CNC[C@H]1Oc2cc(C#Cc3ccc(F)cc3)ccc2S(=O)(=O)N([C@H](C)CO)C[C@@H]1C,6,·,-64
C[C@H](CO)N1C[C@H](C)[C@H](CN(C)C(=O)CC2CC2)Oc2ncc(C#CCC3CCCC3)cc2C1=O,15,95,-8
COc1ccc(NC(=O)N(C)C[C@H]2Oc3ccc(NC(=O)Cn4cnnn4)cc3CC(=O)N([C@H](C)CO)C[C@@H]2C)cc1,-3,33,28
C[C@@H]1CCCCO[C@H](CN(C)S(=O)(=O)c2cccs2)[C@@H](C)CN([C@@H](C)CO)C(=O)c2cc(NC(=O)Nc3ccc(C(F)(F)F)cc3)ccc2O1,0,94,-87*
Cc1nn(C)cc1NC(=O)C[C@@H]1CC[C@@H]2[C@@H](COc3ccc(NC(=O)C4CCC4)cc3C(=O)N2C)O1,0,-27,-5
C[C@@H]1CCCCO[C@@H](CN(C)Cc2ccncc2)[C@@H](C)CN([C@@H](C)CO)C(=O)c2cc(NC(=O)Nc3cccc4ccccc34)ccc2O1,11,94,-13
COc1ccc(-c2ccccc2[C@H]2[C@@H](CO)N(C(=O)C3CCOCC3)[C@H]2C#N)cc1,-5,·,-87*
COc1ccc2c3c(n(C)c2c1)[C@@H](CO)N(Cc1nccs1)CC31CCN(C(C)=O)CC1,5,·,-15
COc1ccc2c3c(n(C)c2c1)[C@@H](CO)N(C(=O)c1ccc(F)cc1)CC31CN(CC2CCOCC2)C1,-7,·,-88*
C[C@H]1CN([C@@H](C)CO)C(=O)c2cc(C#CC3CCCCC3)cnc2O[C@H]1CN(C)S(C)(=O)=O,-3,97,3
CO[C@@H]1CN(C)C(=O)c2ccc(NC(=O)C3CC3)cc2OC[C@@H](C)N(Cc2ccccc2)C[C@H]1C,·,31,-80*
CNC[C@@H]1Oc2ncc(C#Cc3cccc(OC)c3)cc2C(=O)N([C@H](C)CO)C[C@@H]1C,3,35,-21
C[C@H](CO)N1C[C@H](C)[C@H](CN(C)S(=O)(=O)c2ccccc2)OCCCC[C@H](C)Oc2ccc(N(C)C)cc2C1=O,-5,34,-38

# Assay outcomes (PubChem)
